Experimental data published in PubChem BioAssay (NCATS).
Several values for one entry are separate records, joined by “and”; a condition that tells them apart may be missing. Identical values can stand only once. Values without a mark were called inactive. Results filed as inconclusive are left out. Where a call stands in place of a potency, no number is given. Activity calls are given as the source filed them. Unless noted, calls come from the whole dose curve; as a rule, active = well fitted curve in the direction sought with a large enough effect in the repeat runs; inconclusive = weak or mixed curves; inactive = no such curve, though single readings can be large; an effect the other way counts as inactive or inconclusive.

How the values were obtained:
[1] = qHTS for compounds that reverse cellular toxicity of Amyloid beta (A-beta) peptide in yeast: LOPAC Validation Assay (AID 720559; active = well fitted curve in the direction sought with a large enough effect; an effect the other way counts as inactive or inconclusive)
In short: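 OD600 growth readout after 48 hr at 30 C; A-beta-toxic yeast plus pinned compounds in medium. Normalization: DMSO = negative, equimolar FeCl3 + clioquinol = positive.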

[2] = qHTS for Activators of Parkin Expression: LOPAC Validation Assay (NLuc Reporter) (AID 720572; active = well fitted curve in the direction sought with a large enough effect; an effect the other way counts as inactive or inconclusive)
In short: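 Neuronal cells with a Parkin promoter-driven FLuc/NLuc coincidence reporter were treated 24 h at 37 C in 7-point dose response (LOPAC). NLuc luminescence read after FLuc; signals normalized to DMSO and positive control (100%).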

[3] = qHTS for Activators of Parkin Expression: LOPAC Validation Assay (FLuc Reporter) (AID 720573; active = well fitted curve in the direction sought with a large enough effect; an effect the other way counts as inactive or inconclusive)
In short: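 FLuc luminescence read-out from a neuronal line expressing a Parkin-promoter-driven coincidence reporter. Cells treated 24 h at 37 C, 5% CO2 with compounds at 7 concentrations; signal increase normalized to DMSO and positive control.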

[4] = target: T1, Hexokinase-4 (Homo sapiens) + Glucokinase regulatory protein (Homo sapiens) (UniProt P35557+Q14397); assay: qHTS assay for inhibitors of recombinant human GCK-GKRP interaction: Diaphorase-coupled assay (AID 743205; active = well fitted curve in the direction sought with a large enough effect; an effect the other way counts as inactive or inconclusive)
T1 sequence (P35557 whole entry, looked up): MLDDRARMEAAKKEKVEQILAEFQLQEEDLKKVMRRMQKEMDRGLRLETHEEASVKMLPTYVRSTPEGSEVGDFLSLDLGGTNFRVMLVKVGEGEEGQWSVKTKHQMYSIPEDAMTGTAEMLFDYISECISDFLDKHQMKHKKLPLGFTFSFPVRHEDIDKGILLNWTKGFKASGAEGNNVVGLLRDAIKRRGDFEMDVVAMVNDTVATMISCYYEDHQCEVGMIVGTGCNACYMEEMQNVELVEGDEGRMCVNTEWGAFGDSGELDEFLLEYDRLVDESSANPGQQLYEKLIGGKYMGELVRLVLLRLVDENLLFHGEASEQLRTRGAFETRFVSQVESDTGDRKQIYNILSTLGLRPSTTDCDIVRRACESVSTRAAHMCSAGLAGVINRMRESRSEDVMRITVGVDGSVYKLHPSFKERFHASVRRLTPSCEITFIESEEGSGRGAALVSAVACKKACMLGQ
T1 sequence (Q14397 whole entry, looked up): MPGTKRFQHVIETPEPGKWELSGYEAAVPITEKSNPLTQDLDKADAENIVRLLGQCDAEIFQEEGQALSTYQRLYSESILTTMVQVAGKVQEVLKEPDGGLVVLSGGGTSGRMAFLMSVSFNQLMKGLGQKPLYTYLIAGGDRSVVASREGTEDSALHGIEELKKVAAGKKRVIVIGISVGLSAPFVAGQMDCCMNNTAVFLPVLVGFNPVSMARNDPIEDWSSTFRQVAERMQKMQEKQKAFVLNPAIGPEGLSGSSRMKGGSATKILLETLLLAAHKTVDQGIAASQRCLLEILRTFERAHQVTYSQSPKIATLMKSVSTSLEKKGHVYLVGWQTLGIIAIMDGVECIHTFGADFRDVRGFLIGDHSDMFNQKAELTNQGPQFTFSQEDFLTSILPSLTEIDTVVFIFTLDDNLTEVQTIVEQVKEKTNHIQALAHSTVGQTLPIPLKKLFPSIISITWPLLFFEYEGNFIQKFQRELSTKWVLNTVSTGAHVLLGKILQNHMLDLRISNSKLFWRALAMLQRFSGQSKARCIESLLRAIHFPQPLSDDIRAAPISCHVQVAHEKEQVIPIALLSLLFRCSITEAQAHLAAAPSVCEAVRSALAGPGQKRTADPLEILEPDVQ
In short: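 Resorufin fluorescence (525/590 nm), read each minute over 30 min, reports GCK activity coupled via G6PDH and diaphorase. Reaction: 10 nM GST-GCK, 10 nM FLAG-GKRP, 5 mM glucose, 0.4 mM ATP, 0.15 mM NADP+, 0.1 mM resazurin.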

[5] = target: T1, Hexokinase-4 (Homo sapiens) + Glucokinase regulatory protein (Homo sapiens); assay: qHTS assay for inhibitors of recombinant human GCK-GKRP interaction: ADP-Glo assay (AID 743206; active = well fitted curve in the direction sought with a large enough effect; an effect the other way counts as inactive or inconclusive)
In short: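 GST-GCK and FLAG-GKRP (15 nM each in the dispensed mix, with 2 uM S6P) react with 0.4 mM ATP and 5 mM glucose (final) in Hepes pH 7.6 for 60 min at room temperature. ADP is measured by ADP-Glo luminescence.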

[6] = qHTS assay for small molecule agonists of the antioxidant response element (ARE) signaling pathway measured by Nrf2-dependant transcriptional activity (AID 720636); note: potency is the fitted concentration of half-maximal effect
In short: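 Nrf2-dependent transcription is measured in ARE-luc HepG2 cells: compound is applied for 16 hr at 37 C after a 6 hr attachment period, and luciferase activity is quantified by luminescence using ONE-Glo.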

[7] = qHTS assay for small molecule antagonists of the retinoid-related orphan receptor gamma (ROR-gamma) signaling pathway - cell viability counter screen (AID 720652);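 note: compound exposure lasted 16 hr before ATP read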; note: potency is the fitted concentration of half-maximal effect
In short: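 Counter screen in CHO cells carrying TET-inducible ROR-gamma and an ROR response element-luciferase reporter; cells plated 5 hr, compound pinned, doxycycline added, then 16 hr at 37 C. Viability read as intracellular ATP by CellTiter-Glo luminescence.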

[8] = qHTS assay for small molecule agonists of the antioxidant response element (ARE) signaling pathway measured by Nrf2-dependant transcriptional activity - cell viability counter screen (AID 720653); conditions: ARE-bla HepG2 viability, CellTiter-Glo ATP luminescence, 16 h; max response: active compounds read low
In short: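 ARE-bla HepG2 cells treated with compounds for 16 h at 37C; this counter screen measures viability as intracellular ATP by CellTiter-Glo luminescence after 30 min at room temperature.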

Compound: CS(=N)(=O)CC[C@H](N)C(=O)O (stereo not given in full)
- outcome [1]: inactive
- outcome [2]: inactive
- outcome [3]: inactive
- outcome [4]: inactive
- outcome [5]: inactive

Compound: CNCCc1c[nH]c2ccc(O)cc12
- outcome [1]: inactive
- outcome [2]: inactive
- outcome [3]: inactive
- outcome [4]: inactive
- outcome [5]: inactive

Compound: Nc1ccc([N+](=O)[O-])cc1
- Potency [6]: inactive
- Potency [7]: inactive
- max response [8]: -0.336%

Compound: CC1=NN=C(c2ccc(N)cc2)c2cc3c(cc2C1)OCO3
- outcome [1]: inactive
- outcome [2]: inactive
- outcome [3]: inactive
- outcome [4]: inactive
- outcome [5]: inactive

Compound: CN1C2CCC1CC(OC(=O)c1cc(Cl)cc(Cl)c1)C2 (stereo not given)
- outcome [1]: inactive
- outcome [2]: inactive
- outcome [3]: inactive
- outcome [4]: inactive
- outcome [5]: inactive

Compound: NCc1cc(=O)[nH]o1
- outcome [1]: inactive
- outcome [2]: inactive
- outcome [3]: inactive
- outcome [4]: inactive
- outcome [5]: inactive

Compound: CO/C=C(/C(=O)OC)c1ccccc1Oc1cc(Oc2ccccc2C#N)ncn1
- Potency [6]: inactive

Compound: O=[N+]([O-])c1cc([N+](=O)[O-])c2ccccc2c1
- Potency [6]: 42.2 µM (active)
- Potency [7]: inactive
- max response [8]: -11.7%

Compound: CCO/N=C(\CC)C1=C(O)CC(c2c(C)cc(C)cc2C)CC1=O (stereo not given)
- Potency [6]: inactive
- max response [8]: 1.75%

Compound: OCCCBr
- Potency [6]: inactive
- Potency [7]: inactive
- max response [8]: 4.92%

Compound: C=CCC1=C(C)C(OC(=O)C2C(C=C(C)C)C2(C)C)CC1=O (stereo not given)
- Potency [6]: inactive
- max response [8]: 6.17% and -10.4%

Compound: CCCCCCCCc1ccc(O)cc1
- max response [8]: -0.124% and 0.446%

Compound: CC(C)(O)C(=O)Nc1ccc([N+](=O)[O-])c(C(F)(F)F)c1
- Potency [6]: inactive
- Potency [7]: inactive
- max response [8]: -5.91%

Compound: CCCCCCCCCC(CC)c1ccc(S(=O)(=O)O)cc1 (stereo not given)
- Potency [6]: inactive
- max response [8]: -0.0281% and -4.65%

Compound: CCCCC(CC)COC(=O)c1ccccc1C(=O)OCC(CC)CCCC (stereo not given)
- Potency [6]: inactive
- Potency [7]: inactive
- max response [8]: -8.88% and -12.5%

Compound: C[C@]12N[C@H](Cc3ccccc31)c1ccccc12
- outcome [4]: inactive
- outcome [5]: inactive

Compound: O=[N+]([O-])/N=C1\NCCN1Cc1ccc(Cl)nc1
- Potency [6]: inactive
- max response [8]: 8.85%

Compound: Nc1c(Cl)c(Cl)c(Cl)c(Cl)c1Cl
- Potency [6]: inactive
- max response [8]: 1.83%

Compound: COc1nn(CSP(=S)(OC)OC)c(=O)s1
- Potency [6]: inactive
- max response [8]: -11.6%

Compound: Nc1ccc(Cl)cc1
- Potency [6]: inactive
- Potency [7]: inactive
- max response [8]: -5.98%

Compound: CC(C)(C)C(O)C(Oc1ccc(Cl)cc1)n1cncn1 (stereo not given)
- Potency [6]: inactive
- max response [8]: -9.81%

Compound: COCCOCCO
- Potency [6]: inactive
- max response [8]: -0.036% and -2.85%

Compound: O=[N+]([O-])c1c2ccccc2cc2ccccc12
- Potency [7]: inactive
- max response [8]: -1.85%

Compound: O=C(O)C(Cl)Cl
- Potency [6]: inactive
- max response [8]: -10.5% and 2.18%

Compound: CS(=O)(=O)c1ccc(C(=O)C2C(=O)CCCC2=O)c([N+](=O)[O-])c1
- Potency [6]: inactive
- max response [8]: -7.62%

Compound: CCCCCC[C@H]1C(=O)O[C@H](C)[C@H](NC(=O)c2cccc(NC=O)c2O)C(=O)O[C@@H](C)[C@@H]1OC(=O)CC(C)C
- Potency [6]: inactive
- max response [8]: -26.8%

Compound: CN(C)NC(=O)CCC(=O)O
- Potency [6]: inactive
- Potency [7]: inactive
- max response [8]: -0.912% and -0.667%

Compound: COc1ccc(C(c2ccc(OC)cc2)C(Cl)(Cl)Cl)cc1
- Potency [6]: inactive
- Potency [7]: 66.8 µM (active) and 42.2 µM (active)
- max response [8]: 5.23% and -7.02% and -11.5%

Compound: O=C(Nc1ccccc1-c1ccc(Cl)cc1)c1cccnc1Cl
- Potency [6]: inactive
- max response [8]: -1.23%

Compound: Nc1ccc(N=Nc2ccccc2)cc1
- max response [8]: -5.85%

Compound: O=C(O)c1cc(Oc2ccc(C(F)(F)F)cc2Cl)ccc1[N+](=O)[O-]
- Potency [6]: inactive
- max response [8]: -5.54%

Compound: O=[N+]([O-])c1c(Cl)c(Cl)cc(Cl)c1Cl
- Potency [6]: inactive
- Potency [7]: inactive
- max response [8]: 0.0593%

Compound: Nc1cccc2c(N)cccc12
- max response [8]: -13.9%

Compound: CCCCOC(=O)c1ccccc1C(=O)OCc1ccccc1
- Potency [6]: inactive
- Potency [7]: inactive
- max response [8]: -1.29% and -2.62%

Compound: O=S(=O)(c1ccc(Cl)cc1)c1ccc(Cl)cc1
- Potency [6]: inactive
- Potency [7]: inactive
- max response [8]: -11% and -26.7% and -18.8%

Compound: c1cc2ccc3cccc4ccc(c1)c2c34
- Potency [6]: inactive
- Potency [7]: inactive
- max response [8]: -6.01% and -15.3%

Compound: CCCCCCCCCCCCCCCC[N+](C)(C)C
- Potency [6]: inactive
- max response [8]: -27.3% and -1.44%

Compound: CCOP(=O)(NC(C)C)Oc1ccc(SC)c(C)c1 (stereo not given)
- Potency [6]: inactive
- Potency [7]: inactive
- max response [8]: -14.8% and -8.95%

Compound: O=S(=O)(O)C(F)(F)C(F)(F)C(F)(F)C(F)(F)F
- Potency [6]: inactive
- max response [8]: -3.1% and 4.61%

Compound: O=C(O)CCCOc1ccc(Cl)cc1Cl
- Potency [6]: inactive
- max response [8]: -1.4%

Compound: CC(C)Oc1cccc(NC(=O)c2ccccc2C(F)(F)F)c1
- Potency [6]: inactive
- max response [8]: -3.23%

Compound: COC(C)(C)CCCC(C)C/C=C/C(C)=C/C(=O)OC(C)C (stereo not given)
- max response [8]: -7.11% and 1.67%

Compound: O=C(O)COc1nc(Cl)c(Cl)cc1Cl
- Potency [6]: inactive
- max response [8]: -15.1%

Compound: O=S(=O)(O)C(F)(F)C(F)(F)C(F)(F)C(F)(F)C(F)(F)C(F)(F)C(F)(F)C(F)(F)F
- Potency [6]: inactive
- max response [8]: 2.35% and -3.55%

Compound: ClC1=C(Cl)[C@]2(Cl)[C@@H]3[C@@H]4C[C@@H]([C@H]5O[C@@H]45)[C@@H]3[C@@]1(Cl)C2(Cl)Cl
- Potency [6]: inactive
- max response [8]: -16.9%

Compound: Nc1ccc(Cl)cc1N
- Potency [7]: inactive
- max response [8]: -19.8%
